Measurements from PubChem BioAssay AID1159580 (chemical genetic matrix, 2015).
The campaign covered roughly 5,500 compounds. About 2,000 (36%) were called active. Not shown: some 18% with an inconclusive outcome. Rule as the data show it: active = normalized growth mostly below about 0.91 (no sharp cut-off); inconclusive = no clear call, values can overlap the other calls; inactive = mostly above about 0.92. The list shows a part of the results.

Assay: chemical genetic growth profiling, strain panel (AID 1159580);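 also: tested at 20 µM; growth read once vehicle control cultures reached saturation at 30 °C; 1 = growth at the plate median or of vehicle wells; lower values mean less growth of the strain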
Details: growth OD

Measured: normalized growth

CC1CC2C3CC(F)C4=CC(=O)C=CC4(C)C3(F)C(O)CC2(C)C1C(=O)COC(=O)C(C)(C)C (stereo not given)
inactive: S. cerevisiae deletion strains, locus YBR021W, strain FUR4, stronger effect = lower value 0.903 | S. cerevisiae deletion strains, locus YBR229C, strain ROT2, stronger effect = lower value 0.997 | S. cerevisiae deletion strains, locus YCL029C, strain bik1, stronger effect = lower value 1.05 | S. cerevisiae deletion strains, locus YDL035C, strain GPR1, stronger effect = lower value 0.871 | S. cerevisiae deletion strains, locus YDL074C, strain BRE1, stronger effect = lower value 0.879 | S. cerevisiae deletion strains, locus YDL101C, strain DUN1, stronger effect = lower value 1.01 | S. cerevisiae deletion strains, locus YDL185W, strain tfp1, stronger effect = lower value 1.01 | S. cerevisiae deletion strains, locus YDL192W, strain arf1, stronger effect = lower value 0.997 | S. cerevisiae deletion strains, locus YDR101C, strain arx1, stronger effect = lower value 1.02 | S. cerevisiae deletion strains, locus YDR150W, strain NUM1, stronger effect = lower value 0.977 | S. cerevisiae deletion strains, locus YDR162C, strain NBP2, stronger effect = lower value 0.867 | S. cerevisiae deletion strains, locus YDR318W, strain mcm21, stronger effect = lower value 1.01 | S. cerevisiae deletion strains, locus YDR388W, stronger effect = lower value 1.04 | S. cerevisiae deletion strains, locus YDR502C, strain sam2, stronger effect = lower value 1.02 | S. cerevisiae deletion strains, locus YEL061C, strain CIN8, stronger effect = lower value 0.973 | S. cerevisiae deletion strains, locus YER110C, stronger effect = lower value 1.04 | S. cerevisiae deletion strains, locus YER155C, strain BEM2, stronger effect = lower value 1.04 | S. cerevisiae deletion strains, locus YER167W, strain BCK2, stronger effect = lower value 0.992 | S. cerevisiae deletion strains, locus YGL078C, strain dbp3, stronger effect = lower value 1.02 | S. cerevisiae deletion strains, locus YGL086W, strain mad1, stronger effect = lower value 0.96 | S. cerevisiae deletion strains, locus YGL248W, strain PDE1, stronger effect = lower value 0.927 | S. cerevisiae deletion strains, locus YGR078C, strain PAC10, stronger effect = lower value 0.92 | S. cerevisiae deletion strains, locus YGR135W, strain pre9, stronger effect = lower value 0.957 | S. cerevisiae deletion strains, locus YGR252W, strain gcn5, stronger effect = lower value 0.849 | S. cerevisiae deletion strains, locus YHR030C, strain SLT2, stronger effect = lower value 0.989 | S. cerevisiae deletion strains, locus YHR079C, strain IRE1 (second series), stronger effect = lower value 1.03 | S. cerevisiae deletion strains, locus YHR094C, strain hxt1, stronger effect = lower value 1.04 | S. cerevisiae deletion strains, locus YHR129C, strain ARP1, stronger effect = lower value 0.964 | S. cerevisiae deletion strains, locus YHR200W, strain rpn10, stronger effect = lower value 1.01 | S. cerevisiae deletion strains, locus YIL073C, strain SPO22, stronger effect = lower value 0.954 | S. cerevisiae deletion strains, locus YIL125W, strain kgd1, stronger effect = lower value 1.02 | S. cerevisiae deletion strains, locus YIR030C, strain dcg1, stronger effect = lower value 1.03 | S. cerevisiae deletion strains, locus YJL095W, strain BCK1, stronger effect = lower value 0.989 | S. cerevisiae deletion strains, locus YJL134W, strain LCB3, stronger effect = lower value 1.01 | S. cerevisiae deletion strains, locus YJL168C, strain set2, stronger effect = lower value 1.01 | S. cerevisiae deletion strains, locus YJL187C, strain SWE1 (second series), stronger effect = lower value 0.934 | S. cerevisiae deletion strains, locus YJR043C, strain POL32, stronger effect = lower value 0.892 | S. cerevisiae deletion strains, locus YKL009W, strain mrt4, stronger effect = lower value 1.03 | S. cerevisiae deletion strains, locus YKL068W, stronger effect = lower value 1.02 | S. cerevisiae deletion strains, locus YKL085W, strain MDH1 (second series), stronger effect = lower value 1.01 | S. cerevisiae deletion strains, locus YKL085W, strain MDH1, stronger effect = lower value 1.01 | S. cerevisiae deletion strains, locus YKR001C, strain vps1, stronger effect = lower value 0.987 | S. cerevisiae deletion strains, locus YLR039C, strain RIC1, stronger effect = lower value 0.804 | S. cerevisiae deletion strains, locus YLR058C, strain SHM2, stronger effect = lower value 0.981 | S. cerevisiae deletion strains, locus YLR102C, strain apc9, stronger effect = lower value 1.03 | S. cerevisiae deletion strains, locus YLR262C, strain YPT6, stronger effect = lower value 0.872 | S. cerevisiae deletion strains, locus YLR268W, strain sec22, stronger effect = lower value 0.985 | S. cerevisiae deletion strains, locus YLR330W, strain CHS5, stronger effect = lower value 0.967 | S. cerevisiae deletion strains, locus YLR371W, strain rom2, stronger effect = lower value 1.03 | S. cerevisiae deletion strains, locus YLR418C, strain cdc73, stronger effect = lower value 0.953 | S. cerevisiae deletion strains, locus YML016C, strain PPZ1, stronger effect = lower value 0.951 | S. cerevisiae deletion strains, locus YML032C, strain rad52, stronger effect = lower value 1.03 | S. cerevisiae deletion strains, locus YML124C, strain tub3, stronger effect = lower value 1.02 | S. cerevisiae deletion strains, locus YMR078C, strain ctf18, stronger effect = lower value 1.04 | S. cerevisiae deletion strains, locus YMR223W, strain ubp8, stronger effect = lower value 0.965 | S. cerevisiae deletion strains, locus YMR307W, strain GAS1, stronger effect = lower value 0.922 | S. cerevisiae deletion strains, locus YNL067W, strain RPL9B, stronger effect = lower value 0.989 | S. cerevisiae deletion strains, locus YNL128W, strain TEP1, stronger effect = lower value 0.908 | S. cerevisiae deletion strains, locus YNL233W, strain BNI4, stronger effect = lower value 0.919 | S. cerevisiae deletion strains, locus YNL250W, strain rad50, stronger effect = lower value 1.01 | S. cerevisiae deletion strains, locus YNL271C, strain bni1, stronger effect = lower value 1.02 | S. cerevisiae deletion strains, locus YNL298W, strain CLA4, stronger effect = lower value 1.01 | S. cerevisiae deletion strains, locus YNL307C, strain MCK1, stronger effect = lower value 1.03 | S. cerevisiae deletion strains, locus YNL322C, strain KRE1, stronger effect = lower value 0.984 | S. cerevisiae deletion strains, locus YNR052C, strain pop2, stronger effect = lower value 1.01 | S. cerevisiae deletion strains, locus YOL012C, strain htz1 1.01 | S. cerevisiae deletion strains, locus YOL147C, strain pex11, stronger effect = lower value 1.03 | S. cerevisiae deletion strains, locus YOR069W, strain VPS5, stronger effect = lower value 0.991 | S. cerevisiae deletion strains, locus YOR136W, strain idh2, stronger effect = lower value 1.02 | S. cerevisiae deletion strains, locus YOR144C, strain elg1, stronger effect = lower value 1.03 | S. cerevisiae deletion strains, locus YOR184W, strain ser1, stronger effect = lower value 0.974 | S. cerevisiae deletion strains, locus YOR316C, strain cot1, stronger effect = lower value 1.03 | S. cerevisiae deletion strains, locus YPL055C, strain LGE1, stronger effect = lower value 0.843 | S. cerevisiae deletion strains, locus YPL241C, strain CIN2, stronger effect = lower value 0.992 | S. cerevisiae deletion strains, locus YPR119W, strain clb2, stronger effect = lower value 1.03 | S. cerevisiae deletion strains, locus YPR141C, strain kar3, stronger effect = lower value 1.02 | S. cerevisiae deletion strains, locus YPR163C, strain tif3, stronger effect = lower value 1.03 | S. cerevisiae deletion strains, locus YPR167C, strain met16, stronger effect = lower value 1.01 | S. cerevisiae deletion strains, strain wtn01, stronger effect = lower value 0.983
active: S. cerevisiae deletion strains, locus YDL134C, strain PPH21, stronger effect = lower value 0.873 | S. cerevisiae deletion strains, locus YIL066C, strain RNR3, stronger effect = lower value 0.852 | S. cerevisiae deletion strains, locus YLR342W, strain FKS1 (second series), stronger effect = lower value 0.758 | S. cerevisiae deletion strains, locus YOL006C, strain TOP1, stronger effect = lower value 0.509 | S. cerevisiae deletion strains, locus YOR061W, strain CKA2, stronger effect = lower value 0.878 | S. cerevisiae strains, strain wild type, stronger effect = lower value 0.876
